The values below come from PubChem BioAssay (Tox21).

Each structure is given as a SMILES string. Records with an inconclusive call do not appear. Values without a mark were called inactive. Calls of active or inactive are those of the source. The call rests on the fitted dose curve; in most records, active means well fitted curve in the direction sought with a large enough effect in the repeat runs; inconclusive means weak or mixed curves; inactive means no such curve, though single readings can be large; an effect the other way counts as inactive or inconclusive.

The nature of assay [1]: A CellTox Green Cytotoxicity Assay to monitor cytotoxicity in HEK293 cells - 40 hour (AID 1224871). Further: nearly all actives have a fitted effect of over 45% in size. Further: potency means the concentration at half of the fitted maximal effect. The settings on record: CellTox Green fluorescence; series mostly up to 76.8 µM. A digest of the protocol:
(§1)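 Fluorescence intensity, read at 0, 8, 16, 24, 32 and 40 h of compound treatment, reflected dye binding to DNA of dead HEK293 cells; compounds (23 nL, DMSO) were added 5 h after plating cells with reagent.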

Assay [2] is described as follows: qHTS RealTime-Glo MT Cell Viability Assay in HEK293 cells - 40 hour (AID 1224874). Further: nearly all actives have a fitted effect of over 50% in size. Further: potency means the concentration at half of the fitted maximal effect. The settings on record: RealTime-Glo luminescence; max response: hits give low values. A digest of the protocol: (§2)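 Viable HEK293 cells reduce a cell-permeant prosubstrate; the product diffuses out and is consumed by NanoLuc in the medium to give light. Compounds went in after a 5 h incubation and plates were read over the treatment course.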
Background: qHTS replaces the single test concentration by a dilution series.

Assay [3] is described as follows: A CellTox Green Cytotoxicity Assay to monitor cytotoxicity in HepG2 cells - 16 hour (AID 1224876). Further: nearly all actives have a fitted effect of over 45% in size. Further: potency means the concentration at half of the fitted maximal effect. Conditions: CellTox Green fluorescence; series mostly up to 76.8 µM. A digest of the protocol: (§3)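 Using 1536-well format, dye-containing HepG2 suspension was seeded, allowed 5 h at 37 C/5% CO2, dosed by pintool with compounds, positive and negative controls, and imaged for fluorescence across 40 h.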

Assay [4] in a line: A CellTox Green Cytotoxicity Assay to monitor cytotoxicity in HepG2 cells - 24 hour (AID 1224878). Further: nearly all actives have a fitted effect of over 45% in size. Further: potency means the concentration at half of the fitted maximal effect. The settings on record: CellTox Green fluorescence; series mostly up to 76.8 µM. The gist of the method:
as §3

Assay [5] is described as follows: A CellTox Green Cytotoxicity Assay to monitor cytotoxicity in HepG2 cells - 40 hour (AID 1224879). Further: nearly all actives have a fitted effect of over 40% in size. Further: potency means the concentration at half of the fitted maximal effect. Conditions: CellTox Green fluorescence; series mostly up to 76.8 µM. A digest of the protocol: as §3
The nature of assay [6]: qHTS RealTime-Glo MT Cell Viability Assay in HEK293 cells - 0 hour (AID 1224880). Further: top concentration of the series differs between compounds; nearly all actives have a fitted effect of over 45% in size. The settings on record: RealTime-Glo luminescence; series mostly up to 76.8 µM. A digest of the protocol: as §2
Assay [7] is described as follows: qHTS RealTime-Glo MT Cell Viability Assay in HepG2 cells - 8 hour (AID 1224873). Further: nearly all actives have a fitted effect of over 55% in size. The settings on record: RealTime-Glo luminescence; series mostly up to 76.8 µM. The gist of the method:
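HepG2 cells mixed with RealTime-Glo MT reagents (NanoLuc plus cell-permeant prosubstrate) were seeded at 600 cells/well, incubated 5 h at 37 C/5% CO2, then pinned with compounds in DMSO; nonlytic luminescence tracked viability during 40 h treatment.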

A short description of assay [8]: A CellTox Green Cytotoxicity Assay to monitor cytotoxicity in HEK293 cells - 24 hour (AID 1224875). Further: nearly all actives have a fitted effect of over 45% in size. Further: potency means the concentration at half of the fitted maximal effect. The settings on record: CellTox Green fluorescence; series mostly up to 76.8 µM. The gist of the method:
as §1

Assay [9] can be described thus: qHTS RealTime-Glo MT Cell Viability Assay in HepG2 cells - 32 hour (AID 1224877). Further: nearly all actives have a fitted effect of over 55% in size. The settings on record: RealTime-Glo luminescence; series mostly up to 76.8 µM. The gist of the method:
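qHTS, HepG2, 600 cells/well, RealTime-Glo (NanoLuc + prosubstrate) added with cells; 5 h preincubation; DMSO compound addition; 37 C; luminescence at 0/8/16/24/32/40 h.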

A short description of assay [10]: qHTS RealTime-Glo MT Cell Viability Assay in HEK293 cells - 16 hour (AID 1224872). Further: top concentration of the series differs between compounds; nearly all actives have a fitted effect of over 50% in size. The settings on record: RealTime-Glo luminescence; series mostly up to 76.8 µM. A digest of the protocol: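 Assay medium contained NanoLuc luciferase plus cell-permeant prosubstrate, added with HEK293 cells at 600 cells/well. After 5 h at 37 C/5% CO2 compounds were added; plates stayed at 37 C for 40 h with serial luminescence reads.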
On the % scale 0 is the no-effect control and ±100 the full control effect.

For `COc1ccc(S(=O)(=O)N2C(=O)[C@@](c3ccccc3OC)(N3C[C@H](O)C[C@H]3C(=O)N(C)C)c3cc(Cl)ccc32)c(OC)c1`, the Potency entry in [1], in [3], in assay [4], in assay [5] and in [6] was “inactive” each time. In addition, in assay [2], the Potency is 49 µM (active).
As to `C=CC(=O)OCCOCCOC(=O)C=C`, the Potency entry in assay [3] and in assay [6] was “inactive” throughout. The Potency in assay [5] is 49.2 µM (active).
With `O=[N+]([O-])c1cccc(S(=O)(=O)O)c1`, the Potency result in assay [7], in [8], in assay [3], in [9], in [4] and in [5] was “inactive” throughout. Also, the Potency entry in assay [6] is “inactive”. The Potency in [2] is 17.6 µM (active).
`OCc1cc(C(O)CNCCCCCCOCCCCc2ccccc2)ccc1O` (stereo unspecified): the Potency entry in assay [7] and in assay [6] was “inactive” each time. For the same compound, the Potency in assay [2], in [3], in assay [4] and in assay [5] was 23.9 µM (active) each time.
As for `Cc1cccc(Nc2ccccc2)c1`, the Potency in assay [1] was 34.7 µM (active); in assay [8], 38.9 µM (active); in assay [3], 43.6 µM (active); in assay [4] it was 38.9 µM (active); in assay [5], 38.9 µM (active). The max response in assay [2] is -10.8%. The Potency entry in assay [9] and in assay [6] was “inactive” each time.
Consider `O=C1[C@H]2CCCC[C@H]2C(=O)N1CCCCN1CCN(c2nsc3ccccc23)CC1`, for which the Potency entry in assay [7], in assay [8], in [3], in assay [9], in [5] and in assay [6] was “inactive” in each case.
For `Cc1oc2c(NC(=O)c3c(Cl)cccc3Cl)cccc2c1C(C)(C)O`, the Potency entry in [1], in [8], in [3], in assay [4] and in assay [6] was “inactive” throughout. Further, the Potency in [5] was 38.9 µM (active).
Consider `C[C@H]1C[C@H]2[C@@H]3CCC4=CC(=O)C=C[C@]4(C)[C@@]3(Cl)[C@@H](O)C[C@]2(C)[C@@]1(O)C(=O)CO`, for which the max response in [2] is -22.6%. In addition, the Potency result in assay [8], in assay [9], in assay [4], in assay [5] and in assay [6] was “inactive” in each case.
`CCC(C)c1cc(C(C)(C)C)c(O)c(C(C)(C)C)c1` (stereo unspecified): the Potency result in assay [10], in [7], in assay [9], in assay [4], in assay [5] and in assay [6] was “inactive” each time.
As to `CCCCC`, the Potency result in assay [10], in assay [7], in assay [3], in assay [9], in assay [4] and in assay [5] was “inactive” in each case. The Potency entry in [6] is “inactive”. The max response in assay [2] was 0.575%.
For the compound `c1ccc(C(O[C@H]2CCCN(CCc3ccc4c(c3)OCO4)C2)c2ccccc2)cc1`, the Potency result in assay [1], in assay [7], in assay [9] and in assay [6] was “inactive” in each case.
As for `C/C=C/C(=O)CC`, the activity change, negative = cytotoxicity in [10] was 1.69% [at 15.8 µM]; in assay [6], 9.44% [at 15.8 µM]. The viability change, negative = cytotoxic in [7] is 1.2% [at 15.8 µM]. Moreover, the cytotoxicity increase in assay [3] was -0.573% [at 15.8 µM]; in [5], -0.322% [at 15.8 µM]. The activity change, negative = cytotoxic in assay [9] was 0.591% [at 15.8 µM]. Further, in assay [4], the cytotoxicity was 1.31% [at 15.8 µM].
`C[N+]1(C)CCC(OC(=O)C(O)(c2ccccc2)C2CCCC2)C1` (stereo unspecified): the Potency entry in assay [10], in assay [7], in [3], in [4], in [5] and in [6] was “inactive” in each case. Moreover, the max response in assay [2] was 3.92%. Moreover, in assay [8], the Potency was 23.9 µM (active).
Consider `O=C(Cl)c1cc(C(=O)Cl)cc(C(=O)Cl)c1`, for which, in assay [2], the Potency is 49 µM (active). For the same compound, in [6], the Potency result is “inactive”.
Regarding `CC(C)=CCC/C(C)=C/CC/C(C)=C/CO`, the Potency result in [7], in assay [3], in assay [9], in [4] and in assay [6] was “inactive” throughout.
As for `CN(Cc1ccc(C(C)(C)C)cc1)Cc1cccc2ccccc12`, the Potency entry in [10], in assay [7], in assay [3], in [9], in assay [4] and in assay [5] was “inactive” in each case. In assay [6], the Potency entry is “inactive”. Moreover, the max response in assay [2] was -22.5%.
For `CNCCCCOc1ccccc1Cc1ccccc1`, the Potency result in [7] and in assay [6] was “inactive” each time. Besides, the Potency in assay [4] and in assay [5] was 23.9 µM (active) each time.
In the case of `COc1ccc(C(=O)c2ccc(OC)cc2O)c(O)c1`, the Potency entry in [7], in [3] and in assay [6] was “inactive” each time. Moreover, the Potency in assay [2] was 24.7 µM (active); in assay [5], 15.6 µM (active).
